Screens: PubChem, National Center for Advancing Translational Sciences (NCATS)
Hits are enriched below; roughly 7.4% of the tested compounds scored in any of these assays.
NPR1 antag: antagonists of human natriuretic peptide receptor Npr1. HEK293 hNpr1 GloSensor cGMP, ANP-stimulated luminescence. 76,000 tested, 1.6% active. P16066. Potency, µM (doses to about 46.3 µM), usual class: inhibitors. AID 1347048; calls by dose curve; note: nearly all actives have a fitted effect of over 60% in size
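Compound pre-incubated 30 min at room temperature on GloSensor-loaded HEK293 cells stably carrying hNpr1 and the pGS-40F cGMP biosensor. Stimulation uses hNppA at 0.1 nM final; luminescence is taken at baseline and 20 min post-agonist.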
SNCA expr inhib: reduces expression of the alpha-synuclein gene; 140,000 tested, 0.17% active; HEK-293 SNCA-luciferase knock-in, luminescence, 24 h; Potency, µM (highest dose often 57.2 µM), hits mostly inhibitors; note: nearly all actives have a fitted effect of over 45% in size
HEK293 tox: HEK 293 cell cytotoxicity; HEK 293 viability, ATP luminescence (CellTiter-Glo), 48-72 h; Potency, µM (top dose mostly 115 µM), usual class: inhibitors; 94,000 tested, 6.6% active; note: nearly all actives have a fitted effect of over 60% in size
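HEK 293 cells seeded at 250 cells/well were exposed to compound for 48 or 72 hr at 37 degree Celsius. Viability taken as ATP content by CellTiter-Glo luminescence.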
HEK293 viab: reduces viability of HEK-293 SNCA reporter cells; HEK-293-SNCA-luc viability, GF-AFC fluorescence, 24 h; Potency, µM (highest dose often 57.1 µM), actives largely listed as cytotoxic; 150,000 tested, 0.12% active; AID 1671193; note: nearly all actives have a fitted effect of over 30% in size
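Cytotoxicity counterscreen: after 24 h compound treatment of genome-edited SNCA-luciferase HEK-293 cells, live-cell protease substrate GF-AFC read by fluorescence after 30 min; activity scaled between DMSO (0%) and medium-only (-100%), curves Hill-fitted.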
3T3 cytotox: NIH 3T3 cell cytotoxicity; Potency, µM (titrated, usually from 96.7 µM), most hits filed as inhibitors; 94,000 tested, 4.3% active; NIH 3T3 viability, CellTiter-Glo ATP luminescence, 48-72 h; AID 1345082; note: nearly all actives have a fitted effect of over 55% in size
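Cells were seeded at 400 per well, treated with pin-transferred compound, and kept 48 or 72 hr at 37 °C before CellTiter-Glo addition and luminescence imaging of cellular ATP.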
Luciferase inh: blocks purified firefly luciferase enzyme activity | Potency, µM (doses to about 115 µM), hits mostly inhibitors | 76,000 tested, 2.5% active | AID 1347043 | purified P. pyralis luciferase, luminescence, biochemical | P08659; note: nearly all actives have a fitted effect of over 65% in size
Target sequence (P08659 whole entry, looked up): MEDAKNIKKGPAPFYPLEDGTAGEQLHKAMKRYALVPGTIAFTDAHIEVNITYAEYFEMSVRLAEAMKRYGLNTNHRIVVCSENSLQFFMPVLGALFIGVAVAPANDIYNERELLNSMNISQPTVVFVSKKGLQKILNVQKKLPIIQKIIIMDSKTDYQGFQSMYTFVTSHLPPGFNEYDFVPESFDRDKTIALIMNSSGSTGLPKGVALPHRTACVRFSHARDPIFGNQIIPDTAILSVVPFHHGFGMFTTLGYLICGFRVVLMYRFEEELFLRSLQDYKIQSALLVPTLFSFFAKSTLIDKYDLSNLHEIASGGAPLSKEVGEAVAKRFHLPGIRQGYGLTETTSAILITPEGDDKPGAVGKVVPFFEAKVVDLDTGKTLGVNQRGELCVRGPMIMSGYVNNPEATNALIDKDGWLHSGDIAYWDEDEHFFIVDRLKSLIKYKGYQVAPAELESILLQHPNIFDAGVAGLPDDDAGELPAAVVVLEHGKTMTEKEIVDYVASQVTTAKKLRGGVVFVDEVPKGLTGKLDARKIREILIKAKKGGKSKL
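Luminescence read by CCD imaging after purified firefly luciferase (10nM final) was added to substrate buffer holding 10uM D-luciferin and 10uM ATP, pH 7.5, pre-dosed with compound.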
Each line names hits and unclear results; the compound was inactive in the other large screens. Unless noted, calls come from the whole dose curve; as a rule, active = well fitted curve in the direction sought with a large enough effect; inconclusive = small, poorly fitted or top-dose-only effect, or another doubt; inactive = no such curve, though single readings can be large; an effect the other way counts as inactive or inconclusive.

Cc1ccc(CNC(=O)Cn2c(=O)c(-c3noc(C)n3)c3n(c2=O)CCCC3)cc1	none
COCCOC(=O)C1=C(C)N=C2SC=C(CC(=O)NCCc3ccccc3)N2C1c1ccccc1 (stereo not given)	HEK293 tox 50.1µM, 3T3 cytotox inconclusive
Cn1ccc2c(C(=O)NCCc3cnc[nH]3)nc(-c3ccccc3)cc21	HEK293 tox inconclusive, 3T3 cytotox inconclusive, Luciferase inh inconclusive
COc1cc(Nc2nc(-c3ccccc3)no2)cc(OC)c1OC	HEK293 tox inconclusive, 3T3 cytotox inconclusive, Luciferase inh 31.6µM
CCOc1ccccc1NC(=O)c1cc2n(n1)CC(c1ccc(Cl)cc1)OC2 (stereo not given)	none
CN1c2cc(C(=O)Nc3ccc4c(c3)CCC4)ccc2C(=O)N2CCCCC21 (stereo not given)	HEK293 tox inconclusive, 3T3 cytotox inconclusive, Luciferase inh 28µM
COc1ccc2[nH]c(C[C@@H]3C[C@@H](C(C)C)[C@H](CNC(=O)C4CCC4)C=C3C)nc2n1	NPR1 antag inconclusive, HEK293 tox 45µM, HEK293 viab inconclusive, 3T3 cytotox 63µM
O=C(NCc1ccccc1)c1ccc2nnc(-c3ccc(OC(F)(F)F)cc3)n2c1	HEK293 tox inconclusive, 3T3 cytotox inconclusive (no result: NPR1 antag, Luciferase inh)
COc1cc(OCc2ccccc2)ccc1CN1CC[C@@]2(O)CCNC[C@H]2C1	HEK293 tox 22µM, 3T3 cytotox 20µM
COc1ccc(C(=O)N2CC[C@@H]3COCCN(C)[C@@H]3C2)c(OC)c1	HEK293 tox inconclusive, Luciferase inh 22µM
O=C1NC(=NC2CCCCC2)C2(CCCN(Cc3ccccc3)C2)N1c1cc(F)cc(F)c1 (stereo not given)	SNCA expr inhib inconclusive, HEK293 tox inconclusive, HEK293 viab inconclusive, 3T3 cytotox 35.5µM (no result: NPR1 antag, Luciferase inh)
O=C(NCc1cccc(C(F)(F)F)c1)c1nc2sccn2c1-c1cccc(C(F)(F)F)c1	SNCA expr inhib inconclusive, HEK293 tox 35µM, 3T3 cytotox inconclusive (no result: NPR1 antag, Luciferase inh)
CC(=O)Nc1ccc(CNC[C@H]2Cn3cc(-c4ccc(C)cc4)nc3CO2)cc1	HEK293 tox inconclusive, 3T3 cytotox inconclusive, Luciferase inh 70.8µM
CN1CCC(Cc2ccc(C(=O)NCC3CCCCC3)cc2)CC1	HEK293 tox inconclusive, 3T3 cytotox 39.8µM, Luciferase inh inconclusive
Cc1ccccc1CC1(CO)CCCN(c2ccc(-c3nccn3C)nn2)C1 (stereo not given)	NPR1 antag inconclusive, SNCA expr inhib inconclusive, HEK293 tox 32µM, HEK293 viab inconclusive, 3T3 cytotox inconclusive
Cc1ccnc(NS(=O)(=O)c2ccc(NC(=O)Nc3ccc(S(=O)(=O)Nc4nccc(C)n4)cc3)cc2)n1	SNCA expr inhib 0.86µM, HEK293 viab inconclusive (no result: NPR1 antag, HEK293 tox, 3T3 cytotox, Luciferase inh)
CC1(C)CCC[C@@]2(C)C1[C@H](OC(=O)/C=C/C=C/C(=O)O)C=C1COC(=O)[C@@]12O (stereo not given in full)	none (no result: NPR1 antag, SNCA expr inhib, HEK293 tox, 3T3 cytotox, Luciferase inh)
Cc1ccc(OCC(=O)N2CCCC(CN3CCCC3)CC2)cc1 (stereo not given)	none
O=C(NCc1ccccc1F)c1nc2sccn2c1-c1ccc(C(F)(F)F)cc1	HEK293 tox 32µM, 3T3 cytotox inconclusive (no result: NPR1 antag, Luciferase inh)
CC1=C[C@@H](CN2CCN(C)CC2)[C@H](C(C)C)C[C@H]1Cc1nnc(-c2ccc(C)cc2)o1	HEK293 tox 28.2µM, HEK293 viab inconclusive, 3T3 cytotox 22.4µM
C=C1[C@H](n2cnc3c(=O)[nH]c(N)nc32)C[C@H](O)[C@H]1CO	none (no result: NPR1 antag, HEK293 tox, 3T3 cytotox, Luciferase inh)
COCCN1C(=O)[C@@H]2C[C@@H](CN2Cc2ccc(OC)nc2)Oc2ccccc21	none
Cc1cccc(CNC(=O)Cc2ccc(N(Cc3ccc(F)cc3)C(=O)c3ccco3)cc2)c1	HEK293 tox inconclusive, 3T3 cytotox 39.8µM
COc1ccc(-c2cn3c(n2)CO[C@@H](CNCc2nccn2C)C3)cc1	Luciferase inh inconclusive
c1ccc(Nc2cc3c(cn2)NCCN(Cc2ccc4[nH]ccc4c2)C3)cc1	HEK293 tox 56.2µM, HEK293 viab inconclusive, 3T3 cytotox inconclusive
CCOC(=O)C1CCN(C(=O)C2COC3(CCC(C)CC3)N2C(=O)c2cccc(F)c2)CC1 (stereo not given)	none
COc1ccc(C(=O)N2CCCC(c3nnnn3C)C2)cc1 (stereo not given)	none (no result: NPR1 antag, Luciferase inh)
CC1=C[C@@H](CN2CCN(CCO)CC2)[C@H](C(C)C)C[C@H]1Cc1nnc(C)o1	none
Cc1noc(C)c1[S+](=O)([O-])N1CCC(c2nn(C)c(=O)[nH]2)CC1	none
O=C1[C@@H]2C[C@@H](CN2CC2CC2)Oc2ccccc2N1Cc1ccc(OC(F)(F)F)cc1	NPR1 antag inconclusive, HEK293 tox 56.2µM, 3T3 cytotox 39.8µM
Cc1noc(C)c1-c1cc(-c2ccc([S+](C)(=O)[O-])cc2)cn2cncc12	HEK293 tox inconclusive, 3T3 cytotox inconclusive
CCN(CC)CCn1cnc(-c2ccccc2)c1-c1cnc(C)s1	3T3 cytotox inconclusive
Cc1cccc(C(=O)N2CCC(n3cc(-c4nc(C)no4)nn3)CC2)c1	3T3 cytotox inconclusive
Cc1nc(NC2CCCCC2)ncc1C(=O)O	HEK293 viab inconclusive
O=C(Cc1cccc(Cl)c1)N1CCN(c2ccc3nnc(-c4ccccc4)n3n2)CC1	HEK293 tox 44.7µM, 3T3 cytotox inconclusive (no result: NPR1 antag, SNCA expr inhib, HEK293 viab, Luciferase inh)
COCc1ccc2c(c1)c(OC(C)(C)C(=O)NCc1ccncc1)nn2Cc1cccnc1	3T3 cytotox inconclusive
CCCc1noc(-c2cn(C3CCN(C(=O)c4ccc(F)c(F)c4)CC3)nn2)n1	HEK293 tox inconclusive, 3T3 cytotox 13µM
COc1cccc(NC(=O)N[C@H]2[C@H](O)[C@@H](Oc3ccccc3)[C@@H]3OC[C@H]2O3)c1	none
CC1(c2ccccc2)N(Cc2ccccc2)C(=O)OC12CCN(c1cccnc1)CC2 (stereo not given)	HEK293 tox 71µM, 3T3 cytotox 89µM
COCc1cn([C@H]2CO[C@H]3[C@@H]2OC[C@H]3OC(=O)Nc2cccc(C(F)(F)F)c2)nn1	HEK293 tox 79µM, 3T3 cytotox inconclusive
Cc1cccc(CN2CCCC3(CCN(C(=O)CCc4ccccc4C)C3)C2)c1 (stereo not given)	SNCA expr inhib inconclusive, HEK293 tox 89µM, 3T3 cytotox inconclusive
COCCN1CCCCCC(O)c2cc(C(=O)N(C)Cc3ccc(N4CCCCC4)cc3)ccc21 (stereo not given)	HEK293 tox inconclusive, 3T3 cytotox 40µM
CCOC(=O)C1=C(C)N=C2SC=C(CC(=O)N3CCC(C)CC3)N2C1c1ccccc1F (stereo not given)	SNCA expr inhib inconclusive, HEK293 tox 39.8µM, 3T3 cytotox inconclusive
COc1ccc(Cl)cc1-c1ccc2c(c1)C(=O)N1CC[C@H](NC(=O)NC(C)C)[C@H]1C(=O)N2	HEK293 tox inconclusive
COc1cccc(Nc2ccc3c(n2)C(C)(C(=O)NC(C)C)CN(C)C3)c1 (stereo not given)	HEK293 tox inconclusive, HEK293 viab inconclusive, 3T3 cytotox inconclusive
CN(C)c1cccc(C(=O)N2CCNc3cnc(Nc4ccc(N5CCOCC5)cc4)nc3C2)c1	HEK293 tox inconclusive
COc1cccc(C(=O)N2CCC(n3cc(-c4nc(-c5ccccc5)no4)nn3)CC2)c1	NPR1 antag inconclusive, HEK293 tox 45µM, 3T3 cytotox inconclusive, Luciferase inh inconclusive
